In PubChem BioAssay:
Active and inactive are the calls of the source.

Key:
Albumin (Bos taurus) = Albumin (Bos taurus) (UniProt P02769); assay: compounds binding labelled BSA control protein – biochemical, small-molecule microarray, Alexa647 label, 635/667 nm fluorescence, artefact control for SMM control protein annotation, profiling panel (AID 1118); details: BSA-A647 binding, fluorescence 635 nm, higher = more signal;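 also: score merges 667 nm emission intensity and signal-to-noise per printed compound spot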
[1] = probe aXIP binding to arrayed compounds – biochemical, NeuroSMM set, 635/667 nm fluorescence, primary screen (AID 1119); details: small-molecule microarray, higher = more signal, called active from +8 up or from −8 down;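 also: probe is the protein aXip251-270 applied at 1 µg/mL to compound-printed slides; binding of probe to printed compounds measured as 667 nm fluorescence plus signal to noise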
[2] = probe aNOTCH3 binding on compound microarray – biochemical, small-molecule microarray, 635/667 nm fluorescence, primary screen (AID 1120); details: higher = more signal;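 also: probe is a biotin-tagged antibody raised against NOTCH3 rather than NOTCH3 protein; score merges spot fluorescence near 667 nm with spot signal to noise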
[3] = probe aNOTCH2 binding on compound microarray – biochemical, small-molecule microarray, 635/667 nm fluorescence, primary screen (AID 1121); details: higher = more signal;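 also: score merges feature fluorescence read at 667 nm with its signal to noise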
[4] = target: Carbonic anhydrase 2 (Homo sapiens) (UniProt P00918); assay: compounds binding carbonic anhydrase 2 – biochemical, small-molecule microarray, Alexa647-labelled CAII, profiling panel (AID 1122); details: CAII-A647 binding fluorescence, higher = more signal
[5] = COS7 lysate on small-molecule microarray, probe aHis, 635 nm (AID 1123); details: COS7 cell lysate, fluorescence, higher = more signal;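 also: z-score combines 667nm fluorescence intensity with signal-to-noise per printed compound spot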
[6] = probe aLAP1 signal on lysate-treated microarray – cell lysate, small-molecule microarray, COS7 lysate, primary screen (AID 1124); details: probe aLAP1, fluorescence, higher = more signal;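 also: lysate comes from COS7 cells expressing LAP1 and is applied at 0.3 µg/mL; score merges spot fluorescence near 667 nm with signal-to-noise over triplicate slides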
Sam68 (KHDRBS1) = assay: compounds binding KHDRBS1 protein – biochemical, small-molecule microarray, 635 nm fluorescence, primary screen (AID 1125); details: higher = more signal;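 also: score merges 667 nm channel intensity with signal to noise over triplicate slides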
[7] = tested on: Chordin-like protein 2 (CHRDL2); assay: compounds binding chordin-like 2 – biochemical, small-molecule microarray, 635 nm fluorescence, primary screen (AID 1126); details: fluorescence 635 nm, higher = more signal;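 also: printed compound slides probed with Chrdl2 protein at 4 µg/mL for 1 h at 4 C; score merges 667 nm emission intensity with signal to noise over three replicate slides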
[8] = target: Concanavalin-A (Canavalia ensiformis) (UniProt P02866); assay: compounds binding concanavalin A lectin – biochemical, small-molecule microarray, Alexa647 label, 635 nm, artefact control for SMM control protein annotation, primary screen (AID 1127); details: ConA-A647 binding fluorescence, higher = more signal;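 also: z combines 667 nm emission intensity with signal-to-noise across three replicate slides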
[9] = compounds binding Alexa647 anti-His antibody – biochemical, small-molecule microarray, 635 nm fluorescence, artefact control for SMM control protein annotation, primary screen (AID 1128); details: higher = more signal;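 also: score merges feature fluorescence with signal-to-noise for each printed compound spot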
[10] = tested on: Human papillomavirus type 1a E7 protein (residues 1-88); assay: HPV1a E7 small-molecule binders, primary screen, biochemical, small-molecule microarray, residues 1-88, 635 nm (AID 1129); details: small-molecule microarray binding, fluorescence 635 nm; higher = more signal
[11] = target: Focal adhesion kinase 1 (Homo sapiens) (UniProt Q05397); assay: PTK2 protein binding on printed compound slides – biochemical, small-molecule microarray, 635/667 nm fluorescence, BSA, DTT, primary screen (AID 1130); details: 635 nm fluorescence, higher = more signal;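 also: composite of spot emission at 667 nm and signal to noise over triplicate slides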
[12] = tested on: Fibrinogen (Alexa647-labelled); assay: Alexa647-fibrinogen binding to printed small molecules – biochemical, small-molecule microarray, 635/667 nm fluorescence, artefact control for SMM control-protein annotation, profiling panel (AID 1131); details: fibrinogen-A647 binding fluorescence, higher = more signal;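 also: z-score merges 667 nm fluorescence with per-spot signal-to-noise over triplicate slides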
[13] = target: Follistatin (Homo sapiens) (UniProt P19883); assay: FST protein binding to printed compounds – biochemical, small-molecule microarray, 635/667 nm fluorescence, primary screen (AID 1132); details: 635 nm fluorescence, higher = more signal
[14] = target: Fibroblast growth factor 2 (Homo sapiens) (UniProt P09038); assay: basic fibroblast growth factor binding to printed compounds – biochemical, small-molecule microarray, 635/667 nm fluorescence, primary screen (AID 1133); details: FGF2, fluorescence 635/667, higher = more signal
[15] = JC-1 mitochondrial potential readout, lung cancer cells – cell-based, A549, JC-1 fluorescence, basal, 24 h, 100 nL, profiling panel (AID 1138); details: higher = more signal;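 also: A549 lung adenocarcinoma cells under basal conditions with no added stimulus; test concentration not given here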
Lefty1 = Lefty1 protein binding to printed compounds – biochemical, small-molecule microarray, 635/667 nm fluorescence, primary screen (AID 1139); details: fluorescence 635/667, higher = more signal
[16] = tested on: wheat germ agglutinin (Triticum aestivum), Alexa647-labelled; assay: Alexa647-WGA lectin binding to printed small molecules – biochemical, small-molecule microarray, 635/667 nm fluorescence, artefact control for SMM control-protein annotation, profiling panel (AID 1140); details: WGA-A647 binding, 635 nm fluorescence, higher = more signal;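 also: score merges 667 nm feature emission with signal to noise over triplicate slides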
[17] = target: Luciferin 4-monooxygenase (Photinus pyralis) (UniProt P08659); assay: inhibition of purified Photinus pyralis luciferase – biochemical, luminescence, purified enzyme, 2006 set, primary screen (AID 1141); details: purified firefly luciferase, SteadyGlo luminescence, 30 min; higher = more signal, called active from +8 up or from −8 down;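 also: cell-free assay with purified firefly luciferase at 100 ng per well in PBS; test concentration not given here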
Chain of Luciferin 4-monooxygenase (Photinus pyralis) (P08659 whole entry, looked up): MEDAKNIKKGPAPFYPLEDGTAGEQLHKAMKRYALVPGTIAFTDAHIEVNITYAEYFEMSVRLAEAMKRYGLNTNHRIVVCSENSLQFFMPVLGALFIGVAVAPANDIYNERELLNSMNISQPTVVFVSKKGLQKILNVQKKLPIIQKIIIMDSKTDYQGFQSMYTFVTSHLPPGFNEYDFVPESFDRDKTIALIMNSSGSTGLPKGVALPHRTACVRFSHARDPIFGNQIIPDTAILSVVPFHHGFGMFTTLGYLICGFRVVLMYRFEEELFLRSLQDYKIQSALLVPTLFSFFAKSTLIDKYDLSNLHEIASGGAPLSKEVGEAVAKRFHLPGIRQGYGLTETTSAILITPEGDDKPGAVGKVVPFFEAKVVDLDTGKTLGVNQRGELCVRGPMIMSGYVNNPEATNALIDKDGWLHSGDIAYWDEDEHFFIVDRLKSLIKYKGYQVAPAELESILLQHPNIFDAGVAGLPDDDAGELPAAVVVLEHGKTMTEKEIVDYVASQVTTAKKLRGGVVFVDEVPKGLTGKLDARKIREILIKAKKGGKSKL

Chain of Concanavalin-A (Canavalia ensiformis) (P02866 whole entry, looked up): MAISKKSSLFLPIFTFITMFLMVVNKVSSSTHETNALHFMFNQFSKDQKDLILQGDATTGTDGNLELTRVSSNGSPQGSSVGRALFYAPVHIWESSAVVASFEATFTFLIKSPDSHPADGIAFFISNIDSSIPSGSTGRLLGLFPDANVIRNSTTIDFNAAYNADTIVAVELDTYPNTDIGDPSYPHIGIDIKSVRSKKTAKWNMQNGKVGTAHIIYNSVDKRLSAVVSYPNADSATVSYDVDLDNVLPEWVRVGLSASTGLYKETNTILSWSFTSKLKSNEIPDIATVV
Chain of Fibroblast growth factor 2 (Homo sapiens) (P09038 whole entry, looked up): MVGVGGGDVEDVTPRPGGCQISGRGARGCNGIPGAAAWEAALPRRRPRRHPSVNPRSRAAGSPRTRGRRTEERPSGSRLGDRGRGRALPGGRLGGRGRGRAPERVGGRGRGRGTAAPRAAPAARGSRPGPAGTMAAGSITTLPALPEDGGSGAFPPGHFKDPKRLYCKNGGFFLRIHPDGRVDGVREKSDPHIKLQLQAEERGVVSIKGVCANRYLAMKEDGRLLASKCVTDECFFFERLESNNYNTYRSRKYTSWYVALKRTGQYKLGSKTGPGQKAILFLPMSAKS
Chain of Albumin (Bos taurus) (P02769 whole entry, looked up): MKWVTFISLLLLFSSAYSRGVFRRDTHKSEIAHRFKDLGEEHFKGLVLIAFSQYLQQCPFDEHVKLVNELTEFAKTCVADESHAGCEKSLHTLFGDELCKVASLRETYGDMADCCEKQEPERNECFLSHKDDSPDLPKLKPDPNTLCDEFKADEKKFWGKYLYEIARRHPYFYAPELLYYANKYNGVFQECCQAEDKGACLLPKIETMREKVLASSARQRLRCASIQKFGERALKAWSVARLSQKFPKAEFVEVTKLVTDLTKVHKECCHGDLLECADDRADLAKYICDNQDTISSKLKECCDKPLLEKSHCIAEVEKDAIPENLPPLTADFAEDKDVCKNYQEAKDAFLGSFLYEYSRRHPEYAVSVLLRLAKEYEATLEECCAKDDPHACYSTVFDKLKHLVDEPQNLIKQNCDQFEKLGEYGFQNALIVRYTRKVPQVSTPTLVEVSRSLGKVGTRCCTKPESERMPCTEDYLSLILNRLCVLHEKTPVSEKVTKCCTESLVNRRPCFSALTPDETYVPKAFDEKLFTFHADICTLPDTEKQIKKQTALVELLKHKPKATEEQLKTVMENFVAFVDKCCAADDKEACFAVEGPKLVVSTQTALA
Chain of Focal adhesion kinase 1 (Homo sapiens) (Q05397 whole entry, looked up): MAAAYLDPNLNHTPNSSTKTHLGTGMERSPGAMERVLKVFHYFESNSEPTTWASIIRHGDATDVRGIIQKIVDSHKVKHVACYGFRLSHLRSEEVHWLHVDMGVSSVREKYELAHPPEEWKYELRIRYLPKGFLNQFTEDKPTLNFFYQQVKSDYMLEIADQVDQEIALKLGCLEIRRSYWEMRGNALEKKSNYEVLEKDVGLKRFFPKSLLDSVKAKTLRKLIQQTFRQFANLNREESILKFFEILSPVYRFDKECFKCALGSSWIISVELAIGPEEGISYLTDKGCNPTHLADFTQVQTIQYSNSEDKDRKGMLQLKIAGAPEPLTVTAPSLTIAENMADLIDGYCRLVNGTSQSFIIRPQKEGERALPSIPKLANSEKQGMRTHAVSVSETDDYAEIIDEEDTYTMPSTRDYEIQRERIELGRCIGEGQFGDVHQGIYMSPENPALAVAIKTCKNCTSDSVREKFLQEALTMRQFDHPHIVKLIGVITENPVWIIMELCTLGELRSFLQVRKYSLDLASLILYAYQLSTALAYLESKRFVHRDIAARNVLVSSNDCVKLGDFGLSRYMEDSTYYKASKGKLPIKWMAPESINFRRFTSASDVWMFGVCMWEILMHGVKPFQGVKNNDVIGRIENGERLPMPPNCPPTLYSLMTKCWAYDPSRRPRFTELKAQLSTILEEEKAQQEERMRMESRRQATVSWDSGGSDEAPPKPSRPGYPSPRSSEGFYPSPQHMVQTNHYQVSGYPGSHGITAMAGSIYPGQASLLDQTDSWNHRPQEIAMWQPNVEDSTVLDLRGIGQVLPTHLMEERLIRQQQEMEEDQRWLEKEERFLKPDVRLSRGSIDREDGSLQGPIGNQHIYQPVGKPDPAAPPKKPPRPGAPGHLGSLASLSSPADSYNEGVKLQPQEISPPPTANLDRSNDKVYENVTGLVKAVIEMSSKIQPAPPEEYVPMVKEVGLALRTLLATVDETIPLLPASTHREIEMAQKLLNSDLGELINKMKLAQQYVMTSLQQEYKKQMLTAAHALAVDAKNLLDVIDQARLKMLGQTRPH
Chain of Follistatin (Homo sapiens) (P19883 whole entry, looked up): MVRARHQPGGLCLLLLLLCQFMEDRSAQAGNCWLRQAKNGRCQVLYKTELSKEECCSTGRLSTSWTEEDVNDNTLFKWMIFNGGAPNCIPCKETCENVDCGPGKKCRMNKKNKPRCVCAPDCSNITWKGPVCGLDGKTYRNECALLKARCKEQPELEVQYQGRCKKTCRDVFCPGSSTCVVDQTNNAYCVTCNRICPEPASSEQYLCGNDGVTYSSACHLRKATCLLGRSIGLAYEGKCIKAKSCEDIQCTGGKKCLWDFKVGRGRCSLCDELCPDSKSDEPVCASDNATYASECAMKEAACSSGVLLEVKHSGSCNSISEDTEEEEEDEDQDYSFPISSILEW

Row | SMILES | composite z-score (Albumin (Bos taurus)) | composite Z-score [1] | composite z-score [2] | composite z-score [3] | composite z-score [4] | composite z-score [5] | composite z-score [6] | composite z-score (Sam68 (KHDRBS1)) | composite z-score [7] | composite z-score [8] | composite z-score [9] | composite z-score [10] | composite z-score [11] | composite z-score [12] | composite z-score [13] | composite z-score [14] | z-score [15] | composite z-score (Lefty1) | composite z-score [16] | z-score [17]
1 | CCOC(=O)[C@H](Cc1ccccc1)NC(=O)CCC1CC(OC(=O)NCc2cccc3ccccc23)CC2(CCCC(COC(=O)NCC(c3ccccc3)c3ccccc3)O2)O1 (stereo not given in full) | 0.313 | 0.793 (inactive) | 0.062 | -0.169 | 0.394 | 0.468 | -0.0448 | 0.914 | 0.203 | 0.256 | 1.06 | 0.455 | 0.384 | 0.853 | 0.411 | 0.39 | -0.243 | 0.589 | -0.0722 | 0.611 (inactive)
2 | O=C1[C@H]2[C@H]3[C@H](O)[C@H](O)CC(=NO[C@@H]4O[C@H](CO)[C@@H](O)[C@H](O)[C@H]4O)[C@H]3CC[C@H]2C(=O)N1c1cccc(Oc2ccccc2)c1 | -0.0534 | 0.189 (inactive) | -0.118 | -0.133 | -0.0707 | 0.305 | 0.105 | 0.88 | 0.48 | 0.264 | 1.25 | 0.394 | 0.199 | 0.574 | 0.423 | 0.445 | -0.873 | 0.802 | 0.13 | 1.14 (inactive)
3 | CCO[C@H](c1cc(OC)cc([N+](=O)[O-])c1OC)[C@H](C)C=CCC(=O)OC | -0.424 | 0.277 (inactive) | -0.0682 | -0.122 | -0.324 | -0.925 | 0.251 | 0.143 | 0.516 | -0.221 | 0.051 | -0.467 | -0.361 | -0.364 | 0.66 | 0.479 | 0.347 | 0.747 | 0.0356 | -0.734 (inactive)
4 | CSCC[C@@H]1NC(=O)CC=C[C@@H](C)COC(=O)[C@@H](C)COC1=O | -1.1 | 0.517 (inactive) | -0.155 | -0.175 | -0.762 | -1.1 | 0.145 | -0.399 | 0.683 | -2.02 | -0.888 | -1.81 | -0.948 | -2.46 | 0.556 | 0.0867 | 1.31 | -0.0168 | -1.71 | -0.343 (inactive)
5 | CC(CCN1CCCCc2nc(C)c(C)cc21)=NOC[C@@H](C)[C@H](OCc1ccccc1)C(C)C | -0.303 | -0.461 (inactive) | -0.427 | -0.298 | -0.497 | -0.31 | -0.899 | -0.758 | -1.78 | -1.88 | 1.59 | -0.824 | -0.0923 | -2.81 | -2.3 | -0.84 | 0.37 | -0.795 | -0.614 | -0.486 (inactive)
6 | CCOC(=O)[C@H](Cc1ccccc1)NC(=O)CCC1CC(OC(=O)NCc2cccc3ccccc23)CC2(CCCC(COC(=O)NCCC(C)C)O2)O1 (stereo not given in full) | 0.793 | 0.142 (inactive) | -0.0956 | -0.133 | 0.742 | 0.426 | 0.23 | -1.08 | -0.0587 | 0.653 | 0.603 | -0.431 | -0.225 | 0.604 | 0.123 | -0.278 | -0.0858 | 0.129 | 0.757 | 0.871 (inactive)
7 | CO[C@H]1COC(=O)[C@@H](C)COC(=O)[C@@H](OCc2ccccc2)C=C[C@@H]1C | -0.858 | -0.535 (inactive) | -0.103 | -0.115 | -0.369 | -0.194 | -0.259 | -0.234 | 0.159 | -0.459 | -0.328 | -0.869 | 0.106 | -0.648 | -0.17 | 0.193 | 0.651 | 0.0823 | -1.08 | -0.415 (inactive)
8 | COC(=O)CC=C[C@@H](C)[C@@H](C=NOCC[C@@H]1C=C[C@H](OC(C)=O)[C@@H](COC(C)=O)O1)OC | -0.395 | 0.181 (inactive) | -0.0006 | -0.115 | -0.0197 | 0.849 | -0.0402 | 0.411 | 0.432 | -0.319 | -0.131 | 0.34 | 0.222 | -0.902 | 0.73 | 0.785 | 0.493 | 0.66 | -0.876 | 0.177 (inactive)
9 | CO[C@H]1COC(=O)CC=C[C@H](C)[C@@H](OC)COC(=O)[C@@H](C)NC(=O)CC=C[C@@H]1C | -0.614 | 0.611 (inactive) | -0.173 | -0.169 | -0.581 | -0.629 | 0.304 | -0.0974 | 1.47 | -0.897 | 0.437 | -1.32 | -0.535 | -1.31 | 1.45 | 1.1 | -1.05 | 1.47 | 0.0216 | 0.674 (inactive)
10 | CON=Cc1ccc(C(=O)N2[C@H](c3ccc(C)cc3)[C@@H](C)CC[C@H]2C(=O)OC)cc1 | 0.54 | 0.059 (inactive) | 0.0257 | -0.202 | 0.0882 | 0.715 | 0.251 | 1.11 | 0.262 | 0.669 | 2.72 | 0.73 | -0.176 | 0.53 | 0.419 | 0.412 | -0.0876 | 0.595 | 0.112 | -1.06 (inactive)
11 | COC(=O)[C@H](C)NC(=O)CCC1CC(OC(=O)NCc2ccc3c(c2)OCO3)CC2(CCCC(COC(=O)NCC(c3ccccc3)c3ccccc3)O2)O1 (stereo not given in full) | 0.409 | 0.265 (inactive) | 0.0159 | -0.123 | 0.478 | 1.29 | 0.165 | 1.29 | 0.738 | 1.12 | 1.31 | 1.22 | 0.136 | 0.925 | 0.986 | 0.903 | -1.35 | 1.25 | 0.31 | 0.834 (inactive)
